# The campaign covered roughly 16,000 compounds. About 5,700 (36%) were called active. Roughly 24% stayed inconclusive and do not appear here. Some of the results follow. A number with no mark means an inactive call. The call rests on the fitted dose curve; in most records, active means well fitted curve in the direction sought with a large enough effect; inconclusive means small, poorly fitted or top-dose-only effect, or effect the other way; inactive means no such curve, though single readings can be large or run the other way.
# Molecular target: Cytochrome P450 1A2 (Homo sapiens) (UniProt P05177)
# Test: Cytochrome panel assay with activity outcomes
# Details: recombinant CYP, pro-luciferin dealkylation, luminescence, p450-cyp1a2; series mostly up to 57.1 µM
# On the % scale 0 is the no-effect control and ±100 the full control effect.
# Cytochrome P450 1A2 (Homo sapiens), sequence (P05177 whole entry, looked up): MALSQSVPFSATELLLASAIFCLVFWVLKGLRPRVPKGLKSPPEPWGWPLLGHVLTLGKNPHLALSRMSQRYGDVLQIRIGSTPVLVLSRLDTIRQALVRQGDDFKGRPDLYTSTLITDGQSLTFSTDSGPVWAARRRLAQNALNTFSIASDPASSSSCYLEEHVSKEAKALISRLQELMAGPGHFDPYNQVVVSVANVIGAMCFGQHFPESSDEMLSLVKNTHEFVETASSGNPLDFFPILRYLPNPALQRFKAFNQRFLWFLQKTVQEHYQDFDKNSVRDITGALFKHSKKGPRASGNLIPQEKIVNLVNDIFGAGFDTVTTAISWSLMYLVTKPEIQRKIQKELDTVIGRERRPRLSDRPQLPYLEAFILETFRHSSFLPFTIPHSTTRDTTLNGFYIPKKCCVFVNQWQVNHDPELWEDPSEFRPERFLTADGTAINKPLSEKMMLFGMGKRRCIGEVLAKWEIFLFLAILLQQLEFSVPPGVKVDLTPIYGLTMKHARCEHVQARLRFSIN
Compound,AC50,"activity, negative = inhibition"
C=CCNc1nc(Cl)nc(Nc2ccc(OC)cc2)n1,2.51 µM (active),–
CC(C)=NOC[C@@H](O)[C@@H]1O[C@@H]2OC(C)(C)O[C@@H]2[C@H]1O,–,-4.07% [at 11.4 µM]
C[C@@]12CC3CC(N)(C1)C[C@@](C)(C3)C2,inactive,–
O=C1C[C@H](c2ccccc2)[C@@H](c2ccc(Br)cc2)O1,–,-6.17% [at 11.4 µM]
CCNC(=O)CSc1nnc(C2CC2)n1-c1ccccc1,inactive,–
c1ccc(CNc2ccnc(-c3cccnc3)n2)cc1,0.251 µM (active),–
CCNc1ncc2nc(C)c(=O)n(C3CC3)c2n1,5.01 µM (active),–
COc1ccc(-c2nn3cnnc3s2)cc1OC,20 µM (active),–
N[C@@H](CO)C(=O)NNCc1ccc(O)c(O)c1O,inactive,–
CCSc1ncnc2c1sc1nc(-c3ccco3)c3c(c12)CC(C)(C)OC3,inactive,–
Cc1nn(Cc2c(F)c(F)c(F)c(F)c2F)c(C)c1NC(=O)c1c(-c2ccccc2)nn(-c2ccccc2)c1C,inactive,–
Cc1noc(C)c1-c1cncnc1NC1CC1,inactive,–
COc1ccccc1N1CCN(CCCNc2cc(=O)n(C)c(=O)n2C)CC1,inactive,–
CC(C)n1c(=O)c2c(O)cc(=O)oc2c2ccccc21,5.01 µM (active),–
CSc1nncc(/C(C)=N\Nc2ccccc2)n1,12.6 µM (active),–
Cc1ccc2nc(-c3cccnc3)oc2c1,5.01 µM (active),–
c1ccc(-c2c3ccccc3nc3[nH]c4ccccc4c23)cc1,0.501 µM (active),–
O=c1c(-c2ccccc2)nc2cnc(Oc3cccc(Cl)c3)nc2n1C1CC1,1.58 µM (active),–
O=C(O)CCc1nc(-c2ccccc2-n2cccc2)no1,–,-17.3% [at 2.29 µM]
Cc1ccc(CNC(=O)C2CCC(=O)N2C2CCCCC2)cc1 (stereo unspecified),inactive,–
O=C(O)c1nc(-c2ccccc2)[nH]c1C(=O)O,1 µM (active),–

Compound,AC50,"activity, negative = inhibition"
CCN1C(=O)C=CC1=O,inactive,–
CCOC(=O)C1=C(CSc2nc(-c3ccccc3)ccc2C#N)OC(N)=C(C#N)C1c1ccc(OC)cc1 (stereo unspecified),2 µM (active),–
O=C1NC(=S)N/C1=C/c1cccc([N+](=O)[O-])c1O,inactive,–
Cc1nn(C(=O)c2ccco2)c(C)c1Sc1ccccc1,15.8 µM (active),–
CCn1ccc(C(=O)Oc2ccc(Cl)cc2)n1,14.1 µM (active),–
Cn1c(=O)n2n(c1=O)[C@H]1[C@H](O)[C@H]3O[C@@H]3/C(=N/OC[C@@H](O)COCc3ccco3)[C@@H]1CC2,–,2.55% [at 11.4 µM]
CCC(=O)O[C@@H]1[C@H](C)O[C@H](O[C@H]2[C@@H](N(C)C)[C@H](O)[C@@H](O[C@@H]3[C@@H](CC=O)C[C@@H](C)[C@@H](O)/C=C\C=C/C[C@@H](C)OC(=O)C[C@@H](OC(=O)CC)[C@H]3OC)O[C@H]2C)C[C@]1(C)O,–,-13.6% [at 25.6 µM]
CN1CCN(c2ncnc3ccc(-c4ccccc4C#N)cc23)CC1,3.16 µM (active),–
CC(=O)NCCNc1nc(-c2ccccc2C(F)(F)F)nc2ccccc12,15.8 µM (active),–
CC(=O)NNc1cccc(Cl)n1,inactive,–
C=CC[N+]1(CC#CCOC(c2ccccc2)c2ccccc2)CCOCC1,inactive,–
CCOc1ccc(-c2nnc3n2N=C(c2ccc(OC)cc2)CS3)cc1,3.55 µM (active),–
Cc1csc(NC(=O)CNS(=O)(=O)c2cccs2)n1,12.6 µM (active),–
COc1ccc(Oc2ncc3ncc(=O)n(C[C@H]4CCCO4)c3n2)cc1,6.31 µM (active),–
O=C(Nc1ccccc1C(=O)NCC1CCCO1)c1ccc(Cl)cc1Cl (stereo unspecified),8.91 µM (active),–
CN(C)C(=O)c1ccc(-c2cncnc2N2CCNCC2)cc1,inactive,–
Cc1cccc(CNc2ncncc2-c2cccc(C#N)c2)c1,2.51 µM (active),–
COc1ccc(S(=O)(=O)Nc2ccc(F)cc2)c(C)c1C,14.1 µM (active),–
CC(CCc1ccccc1)NS(=O)(=O)c1ccccc1 (stereo unspecified),14.1 µM (active),–
Cc1c(C#N)c(=O)oc2ccc3ccccc3c12,0.126 µM (active),–
COc1ccc2[nH]cc(CCNc3cc(-c4ccccc4C(F)(F)F)ncn3)c2c1,10 µM (active),–

Compound,AC50,"activity, negative = inhibition"
COc1ccc(-n2c(=O)c(CCc3ccccc3)nc3cnc(N4CCN(C)CC4)nc32)cc1,inactive,–
Cc1cc(NC(=O)c2ccc(S(=O)(=O)N(C)C)cc2)n(-c2ccccn2)n1,inactive,–
O=C1OCC(c2ccccc2)=C1c1ccc(S(=O)(=O)N2CCOCC2)s1,25.1 µM (active),–
CCNC(=O)CC1C(=O)N(c2ccc(F)cc2)C(=O)N1CCc1ccc(OC)cc1 (stereo unspecified),inactive,–
CC(C)NCC[C@@H](O)c1cc2ccccc2o1,–,-2.1% [at 2.29 µM]
Cn1ccnc1C[C@@](C)(O)c1ccccc1,–,-14.2% [at 11.4 µM]
CC(=O)OC[C@@H]1O[C@H](CCO/N=C(\C)CCN2CCc3nc(-c4ccccc4)c(-c4ccccc4)cc3C2)C=C[C@@H]1OC(C)=O,–,1.24% [at 11.4 µM]
COCc1nnc(NC(=O)CCN2C(=O)c3ccccc3C2=O)s1,inactive,–
O=C(COc1ccc2ccccc2c1Br)NNC(=O)Nc1ccccc1,5.62 µM (active),–
NS(=O)(=O)c1ccc(NCc2ccccc2OCc2ccccc2F)cc1,14.1 µM (active),–
CC1CCc2cc(F)ccc2N1C(=O)CSc1nnc2c(n1)[nH]c1ccc(F)cc12 (stereo unspecified),0.501 µM (active),–
CC1=NNC(=O)C1CCC(=O)N/N=C\c1ccccc1[N+](=O)[O-] (stereo unspecified),inactive,–
COc1ccc(/C=N/n2c(-c3cccs3)n[nH]c2=S)cc1,0.631 µM (active),–
CC(C)Oc1cccc(C(=O)NC(=S)N2CCN(c3ccc(C(F)(F)F)cc3[N+](=O)[O-])CC2)c1,inactive,–
Oc1ccccc1CNn1cnnc1,inactive,–
CCCN1C(=O)C2(/C(=C(\O)c3ccc4c(c3)OCCO4)C(=O)C(=O)N2CCCOC)c2ccccc21 (stereo unspecified),inactive,–
CC1=NN(C(=O)c2ccncc2)C(=O)[C@@H]1N=Nc1ccc2ccccc2c1,0.158 µM (active),–
COc1ccc(CNC(=O)c2csc(Cc3ccc(Cl)cc3)n2)cc1,0.891 µM (active),–
CCOC(=O)Nc1nc(-c2ccccc2)c(C)s1,0.2 µM (active),–

# Source: PubChem BioAssay AID1851 (National Center for Advancing Translational Sciences (NCATS), 2009)
